According to PubChem BioAssay (NCI):
This is part of a sample that, as a whole, favours compounds with a hit. Of some 83,000 tested, about 20% had one in any assay.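 Single-dose data. Exposure time 48 hours. Values below 10 considered active.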 Activity calls are given as the source filed them.

tested on: SR leukemia; assay: NCI-60 one-dose screen, 48 h (100 = growth as untreated, 0 = no growth, -100 = all killed); details: 10 µM unless noted

Question: How did the growth turn out when `CC(C)c1ccc(C(=O)OCCCl)cc1` was run?
Answer: 106% (inactive)

Question: For `CCCCNC(=O)c1ccc(OCC)cc1`, which growth is on record?
Answer: 104% (inactive)

Question: For `N#Cc1ccc(OC(=O)Nc2cc(Cl)cc(Cl)c2)cc1`, which growth is on record?
Answer: -30.4% [100 µM] (active)

Question: Which growth does the source give for `CCOC(=O)C(C#N)=C1CCN(C)CC1` here?
Answer: 79.9% (inactive)

Question: How did the growth turn out when `COC(CCCl)c1ccc(Cl)cc1` (stereo not drawn) was run?
Answer: 90.2% (inactive)

Question: With `CCOc1ccc(C(=O)NCC(C)C)cc1` as the molecule, how does the growth read?
Answer: 102% (inactive)

Question: How did the growth turn out when `O=S(=O)(c1ccc(NC(=S)NCc2cccnc2)cc1)N1CCCCC1` was run?
Answer: 49.1% (inactive)

Question: `Cc1ccc(NC(=O)c2ccccc2Cl)cc1` was tested. Which growth did it give?
Answer: 92.3% (inactive)

Question: For `OCC1CCC(O)C(CO)N1` (stereo not drawn), which growth is on record?
Answer: 101% (inactive)

Question: With `CCCCCCCCNC(=O)C(C)C` as the molecule, how does the growth read?
Answer: 102% (inactive)

Question: `N#C/C(=C\c1ccc2c(c1)OCO2)c1ccccc1` was tested. Which growth did it give?
Answer: 14.2% (inactive)

tested on: RPMI-8226 leukemia; assay: as above; details: 10 µM unless noted

Question: How did the growth turn out when `COC(=O)Cc1cc(COC(C)=O)ccc1C` was run?
Answer: 110% (inactive)

Question: For `Cc1ccc(/C=N/NC(N)=S)s1`, which growth is on record?
Answer: 100% (inactive)

Question: For `Cc1cc(=O)n(Nc2ccccc2)c(O)c1C#N`, which growth is on record?
Answer: 99.8% (inactive)

Question: Which growth does the source give for `CN(C)c1ccc(O)c2c1CC1CC3C(N(C)C)C(=O)C(C(N)=O)=C(O)C3(O)C(=O)C1=C2O` (stereo not drawn) here?
Answer: 20.6% (inactive)

Question: Which growth does the source give for `C/C(=N\N=C(/C)c1cccc([N+](=O)[O-])c1)c1cccc([N+](=O)[O-])c1` here?
Answer: 87.7% (inactive)

Question: With `CC(=O)c1ccc(C)cc1` as the molecule, how does the growth read?
Answer: 113% (inactive)

Question: With `CCOC(=O)Nc1nccs1` as the molecule, how does the growth read?
Answer: 100% (inactive)

Question: How did the growth turn out when `CCNC(=O)Oc1ccc[nH]c1=O` was run?
Answer: 93.4% (inactive)

Question: For `Cc1nc(C)c(C(=O)O)cc1C(=O)O`, which growth is on record?
Answer: 106% (inactive)

Question: Which growth does the source give for `CC(CO)(CO)C(=O)O` here?
Answer: 97.2% (inactive)

Question: How did the growth turn out when `CCOC(=O)CNC` was run?
Answer: 99.7% (inactive)

Question: For `CC(c1ccccc1)N(C)C` (stereo not drawn), which growth is on record?
Answer: 155% (inactive)

Question: `COC1CC(OC(=O)c2ccc([N+](=O)[O-])cc2)C(COC(=O)c2ccc([N+](=O)[O-])cc2)O1` (stereo not drawn) was tested. Which growth did it give?
Answer: 101% (inactive)

Question: For `Nc1cccc2cccc(O)c12`, which growth is on record?
Answer: 85.5% (inactive)

Question: With `CC(CCC#N)(CCC#N)C(=O)c1ccccc1` as the molecule, how does the growth read?
Answer: 101% (inactive)

Question: How did the growth turn out when `O=[N+]([O-])c1c(Cl)ncnc1Cl` was run?
Answer: 96.2% (inactive)

Question: With `NS(=O)(=O)c1cc(=O)[nH]c(=O)[nH]1` as the molecule, how does the growth read?
Answer: 118% (inactive)

Question: For `COc1ccc2c(Cl)cc(NC(=O)Nc3c(C)cccc3C)nc2c1`, which growth is on record?
Answer: 73% (inactive)

Question: For `CC(=O)c1cccc(O)c1`, which growth is on record?
Answer: 105% (inactive)

Question: For `Cc1nc(O)cc(=O)[nH]1`, which growth is on record?
Answer: 114% (inactive)

Question: Which growth does the source give for `Cc1ccc(C)c2c1CCC2=O` here?
Answer: 84.1% (inactive)

Question: With `O=C(OC1CCCC1)c1ccccc1Cl` as the molecule, how does the growth read?
Answer: 102% (inactive)

Question: Which growth does the source give for `CC(C)c1ccc(C(=O)OCCCl)cc1` here?
Answer: 221% (inactive)

Question: How did the growth turn out when `CCCCNC(=O)c1ccc(OCC)cc1` was run?
Answer: 99.1% (inactive)

Question: `N#Cc1ccc(OC(=O)Nc2cc(Cl)cc(Cl)c2)cc1` was tested. Which growth did it give?
Answer: -13% [100 µM] (active)

Question: With `CCOC(=O)C(C#N)=C1CCN(C)CC1` as the molecule, how does the growth read?
Answer: 102% (inactive)

Question: With `COC(CCCl)c1ccc(Cl)cc1` (stereo not drawn) as the molecule, how does the growth read?
Answer: 100% (inactive)

Question: For `CCOc1ccc(C(=O)NCC(C)C)cc1`, which growth is on record?
Answer: 105% (inactive)

Question: Which growth does the source give for `COc1ccc(C2CCCCC2=O)cc1` (stereo not drawn) here?
Answer: 107% (inactive)

Question: Which growth does the source give for `O=S(=O)(c1ccc(NC(=S)NCc2cccnc2)cc1)N1CCCCC1` here?
Answer: 36.2% (inactive)

Question: With `Cc1ccc(NC(=O)c2ccccc2Cl)cc1` as the molecule, how does the growth read?
Answer: 94.8% (inactive)

Question: `OCC1CCC(O)C(CO)N1` (stereo not drawn) was tested. Which growth did it give?
Answer: 83.7% (inactive)

Question: With `CCCCCCCCNC(=O)C(C)C` as the molecule, how does the growth read?
Answer: 99.1% (inactive)

Question: With `N#C/C(=C\c1ccc2c(c1)OCO2)c1ccccc1` as the molecule, how does the growth read?
Answer: 74.8% (inactive)

tested on: OVCAR-8 ovarian; assay: as above; details: 10 µM unless noted

Question: For `COC(=O)Cc1cc(COC(C)=O)ccc1C`, which growth is on record?
Answer: 108% (inactive)

Question: How did the growth turn out when `Cc1ccc(/C=N/NC(N)=S)s1` was run?
Answer: 107% (inactive)

Question: With `CN(C)c1ccc(O)c2c1CC1CC3C(N(C)C)C(=O)C(C(N)=O)=C(O)C3(O)C(=O)C1=C2O` (stereo not drawn) as the molecule, how does the growth read?
Answer: 38.3% (inactive)

Question: `C/C(=N\N=C(/C)c1cccc([N+](=O)[O-])c1)c1cccc([N+](=O)[O-])c1` was tested. Which growth did it give?
Answer: 79.6% (inactive)

Question: With `CC(=O)c1ccc(C)cc1` as the molecule, how does the growth read?
Answer: 108% (inactive)

Question: With `O=C1Nc2ccccc2/C1=C\c1ccccc1O` as the molecule, how does the growth read?
Answer: 91.1% (inactive)

Question: `CCOC(=O)Nc1nccs1` was tested. Which growth did it give?
Answer: 104% (inactive)

Question: For `CCNC(=O)Oc1ccc[nH]c1=O`, which growth is on record?
Answer: 25.9% (inactive)

Question: How did the growth turn out when `Cc1nc(C)c(C(=O)O)cc1C(=O)O` was run?
Answer: 115% (inactive)

Question: Which growth does the source give for `CC(=O)OCC1OC(n2cnc3c(=S)nc(N)[nH]c32)C(OC(C)=O)C1OC(C)=O` (stereo not drawn) here?
Answer: 76.6% (inactive)

Question: For `CCOC(=O)CNC`, which growth is on record?
Answer: 91.3% (inactive)

Question: `CC(c1ccccc1)N(C)C` (stereo not drawn) was tested. Which growth did it give?
Answer: 117% (inactive)

Question: Which growth does the source give for `COC1CC(OC(=O)c2ccc([N+](=O)[O-])cc2)C(COC(=O)c2ccc([N+](=O)[O-])cc2)O1` (stereo not drawn) here?
Answer: 91.2% (inactive)

Question: Which growth does the source give for `Nc1cccc2cccc(O)c12` here?
Answer: 86.7% (inactive)

Question: How did the growth turn out when `CC(CCC#N)(CCC#N)C(=O)c1ccccc1` was run?
Answer: 105% (inactive)

Question: For `O=[N+]([O-])c1c(Cl)ncnc1Cl`, which growth is on record?
Answer: 104% (inactive)

Question: With `NS(=O)(=O)c1cc(=O)[nH]c(=O)[nH]1` as the molecule, how does the growth read?
Answer: 114% (inactive)

Question: How did the growth turn out when `COc1ccc2c(Cl)cc(NC(=O)Nc3c(C)cccc3C)nc2c1` was run?
Answer: 61.3% (inactive)

Question: Which growth does the source give for `CC(=O)c1cccc(O)c1` here?
Answer: 103% (inactive)

Question: `Cc1nc(O)cc(=O)[nH]1` was tested. Which growth did it give?
Answer: 105% (inactive)

Question: With `Cc1ccc(C)c2c1CCC2=O` as the molecule, how does the growth read?
Answer: 104% (inactive)

Question: How did the growth turn out when `CC(C)c1ccc(C(=O)OCCCl)cc1` was run?
Answer: 94% (inactive)

Question: `CCCCNC(=O)c1ccc(OCC)cc1` was tested. Which growth did it give?
Answer: 103% (inactive)

Question: `CCOC(=O)C(C#N)=C1CCN(C)CC1` was tested. Which growth did it give?
Answer: 93% (inactive)

Question: For `COC(CCCl)c1ccc(Cl)cc1` (stereo not drawn), which growth is on record?
Answer: 96.9% (inactive)

Question: With `CCOc1ccc(C(=O)NCC(C)C)cc1` as the molecule, how does the growth read?
Answer: 105% (inactive)

Question: How did the growth turn out when `COc1ccc(C2CCCCC2=O)cc1` (stereo not drawn) was run?
Answer: 103% (inactive)

Question: With `O=S(=O)(c1ccc(NC(=S)NCc2cccnc2)cc1)N1CCCCC1` as the molecule, how does the growth read?
Answer: 110% (inactive)

Question: How did the growth turn out when `Cc1ccc(NC(=O)c2ccccc2Cl)cc1` was run?
Answer: 115% (inactive)

Question: `Nc1ccccc1SC1CC(=O)N(c2ccc(Cl)c(Cl)c2)C1=O` (stereo not drawn) was tested. Which growth did it give?
Answer: 79.4% (inactive)

Question: `OCC1CCC(O)C(CO)N1` (stereo not drawn) was tested. Which growth did it give?
Answer: 112% (inactive)

Question: With `CCCCCCCCNC(=O)C(C)C` as the molecule, how does the growth read?
Answer: 109% (inactive)

Question: With `N#C/C(=C\c1ccc2c(c1)OCO2)c1ccccc1` as the molecule, how does the growth read?
Answer: 90.1% (inactive)
